High-throughput results (PubChem BioAssay)
PGK inhibitor – blocks T. brucei phosphoglycerate kinase; P07378; PGK/GAPDH coupled, Kinase-Glo luminescence, 60 min; Potency, µM (series often up to 57.5 µM), inactives show at the highest dose activity change, negative = inhibition, hits mostly inhibitors; 0.043% of 380,000 active; AID 602233; note: nearly all actives have a fitted effect of over 60% in size
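Luminescent ATP detection (Kinase-Glo Plus) follows a 60-minute room-temperature incubation, with wells lacking PGK as controls. Buffer: 100 mM TEA (pH 7.6), 5 mM MgCl2, 0.01% Tween-20. Coupling enzyme GAPDH (100 nM final) supplies unstable 1,3-BPG in-well.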
RECQ1 helicase – inhibitors of human RECQ1 DNA helicase | RECQ1 DNA unwinding, red fluorescence kinetic read | Potency, µM (top dose mostly 57.3 µM), for the others: at the highest dose activity, negative = inhibition, actives largely listed as inhibitors | 0.54% of 240,000 active;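 note: plate controls were vehicle for no effect and no enzyme for full effect; nearly all actives have a fitted effect of over 30% in size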
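50 nM RECQ1T1 preincubated 15 min with compound in Tris pH 8.0 buffer with MgCl2, DTT, Tween-20 and 2.5 ug/ml poly(dI-dC); started with 200 nM TAMRA/BHQ-2 forked duplex and 2 mM ATP. Unwinding read as fluorescence (525/598 nm), two reads 2 h apart.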
FEN1 inh – blocks human flap endonuclease 1. P39748. Recombinant FEN1 flap cleavage, fluorescence, 15 min. Potency, µM (top dose mostly 114 µM), for the others: at the top dose activity change, negative = inhibition, usual class: inhibitors. 0.35% of 390,000 active; note: nearly all actives have a fitted effect of over 65% in size
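With each library titrated from low to high concentration, compounds met 10 nM FEN1 for 15 min at room temperature before 50 nM substrate was added; readings at 0 and 15 min fed four-parameter Hill curve fits.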
BLM inh – blocks DNA unwinding by human BLM helicase | P54132 | recombinant BLM DNA unwinding, fluorescence dequenching | Potency, µM (highest dose often 56.1 µM), for inactives: at the top dose activity change, negative = inhibition, actives largely listed as inhibitors | 0.2% of 350,000 active;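 note: plate controls were vehicle for no effect and no enzyme for full effect; nearly all actives have a fitted effect of over 35% in size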
APEX1 inh – APE1 (human) endonuclease inhibition; recombinant APE1, TAMRA/BHQ-2 abasic DNA cleavage fluorescence; 0.35% of 350,000 active; Potency, µM (titrated, usually from 65.8 µM), inactives show at the top dose activity change, negative = inhibition, hits mostly inhibitors; AID 2517;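 note: plate controls were vehicle for no effect and reference inhibitor for full effect; nearly all actives have a fitted effect of over 55% in size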
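Readout is kinetic fluorescence (ex 525, em 598 nm) from cleavage of 50 nM TAMRA/BHQ-2 THF abasic duplex by 0.75 nM APE1, compound added 15 min beforehand at RT.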
Starred values were filed as active, the others as inactive; i = inactive; ? = inconclusive; . = no result given; [ ] = dose if it differs, or a comment. Rows were chosen to be rich in hits. Some 0.74% of all compounds tested hit in one or more screens of this group. Calls come from the whole dose curve; as a rule, active = well fitted curve in the direction sought with a large enough effect; inconclusive = small, poorly fitted or top-dose-only effect, or another doubt; inactive = no such curve, though single readings can be large; an effect the other way counts as inactive or inconclusive. Unless noted, % is set by controls: 0 for no effect and ±100 for the full control effect; potency is the fitted concentration of half-maximal effect.

SMILES	PGK inhibitor	RECQ1 helicase	FEN1 inh	BLM inh	APEX1 inh
Cc1ccc(/C=C2/C(=O)NC(=O)N(Cc3ccc(F)cc3)C2=O)o1	.	6%	.	-1%	14%
C[C@H]1COC2=C1C(=O)C(=O)c1c2ccc2c1CCCC2(C)C	-9%	?	?	-22%	-3%
CN1C(=O)/C(=C\c2ccc(N3CCCCC3)o2)C(=O)NC1=S	-10%	-10%	6%	-1%	6%
CCn1c(O)c(C=NCc2ccccc2)c(=O)[nH]c1=S	5%	-1%	-9%	-14%	6%
COc1ccc(CN2C(=O)NC(=O)/C(=C/c3ccc([N+](=O)[O-])o3)C2=O)cc1	.	10µM*	.	?	?
CN1C(=O)N(C)C(=O)C2(Cc3c(ccc4ccccc34)N(C)C2)C1=O	7%	6%	-2%	-6%	-5%
CCCCC/C=C\C/C=C\C/C=C\C/C=C\CCCC(=O)N(Cc1ccc(O)c(Cl)c1)Cc1ccc(O)c(Cl)c1	.	4%	.	32µM*	4%
O=C1NC(=O)N(c2ccc(Cl)cc2)C(=O)/C1=C\c1ccc(Sc2nc3ccccc3[nH]2)o1	-21%	25µM*	79µM*	-15%	?
Cc1ccc(-c2cc(-c3ccc(C)cc3)[n+](-c3ccc(C(=O)O)cc3)c(-c3ccc(C)cc3)c2)cc1	-3%	.	6%	.	58%
CN1CCN(c2ccc(/C=C3\C(=O)NC(=S)N(c4cccc(Br)c4)C3=O)o2)CC1	-13%	14µM*	?	-13%	3%
CCOC(=O)c1c(NS(=O)(=O)c2ccccc2)n(CCCOC)c2nc3ccccc3nc12	-21%	-2%	-6%	5.6µM*	?
N=C(N)c1ccc(-c2ccc(-c3ccc(C(=N)N)cc3)o2)cc1	.	.	40µM*	.	.
CC(C)(C)OOC(=O)c1ccccc1	.	-1%	.	.	7%
Cc1cccc(N2C(=O)NC(=O)/C(=C\c3cccn3-c3ccc(Cl)cc3)C2=O)c1	-3%	32µM*	17%	-22%	0%
COC(=O)C1C=C2c3cccc4[nH]cc(c34)CC2N(C)C1 (configuration not stated)	.	?	.	-26%	-9%
COc1ccc2[nH]c3c(c2c1)CCN=C3C	3%	?	50µM*	-12%[21.4 µM]	0%
CC1Oc2cc3c(-c4c(O)cc(O)c5c(O)c6c(cc45)OC(C)C(C)C6=O)c(O)cc(O)c3c(O)c2C(=O)C1C (configuration not stated)	-2%	25µM*	14µM*	-24%	?
CCOC(=O)c1c(/N=C/c2c(O)n(-c3ccccc3F)c(=S)[nH]c2=O)sc2c1CCCC2	-2%	i	-20%	-10%	-4%
O=[N+]([O-])c1c(Cl)c(Cl)cc(Cl)c1Cl	.	5%	.	.	3%
Cc1cccc(N2C(=O)NC(=O)/C(=C/c3ccc([N+](=O)[O-])o3)C2=O)c1	?	1%	20µM*	-8%	?
CC/C(CC(c1ccccc1)c1c(O)c2ccccc2oc1=O)=N\NC(N)=S (configuration not stated)	i	-4%	-4%	-6%	25µM*
COc1cc2c(cc1O)C[C@H]1c3c(cc(OC)c(O)c3-2)CCN1C	.	25µM*	.	-23%	?
CCn1nc(-c2ccccc2)nc2c(=O)n(C)c(=O)nc1-2	?	-25%	-12%	1.4µM*	?
Cl/C=C\Cl	.	-14%	.	.	-3%
N#CC(C#N)=NNc1ccc(S(N)(=O)=O)cc1	?	i	40µM*	-16%	?
SMILES	PGK inhibitor	RECQ1 helicase	FEN1 inh	BLM inh	APEX1 inh
Cc1cccc(N2C(=O)NC(=O)/C(=C\C=C\c3ccco3)C2=O)c1	-12%	22µM*	?	-21%	?
Cc1ccc(N2C(=O)NC(=O)/C(=C\C=C\c3ccco3)C2=O)cc1	-2%	?	?	-11%	?
CC(=O)CC(c1ccc(O)cc1)c1c(O)c2ccccc2oc1=O (configuration not stated)	.	6%	.	1%	12%
COc1ccc(NS(=O)(=O)c2ccc3c(c2)oc(=O)n3C)cc1Cl	1%	.	14%	-3%	54%
CC(C)CNC(=O)/C=C/C=C/CCCCCC/C=C/c1ccc2c(c1)OCO2	-1%	.	-2%	.	3%
CCOc1ccc(NS(=O)(=O)c2ccc(Cl)c(N=Nc3c(O)[nH]c(=S)[nH]c3=O)c2)cc1Br	22µM*	.	.	.	.
O=c1c2ccccc2nc(-c2ccccc2F)n1-c1ccccc1	-4%	.	-9%	-2%	-10%
CC(=O)Oc1c2c(c(CC=C(C)C)c3c1C(=O)C1=CC4CC5C(C)(C)OC(C/C=C(\C)C(=O)O)(C4=O)[C@]15O3)OC(C)(CCC=C(C)C)C=C2 (some centres not stated)	.	?	.	22µM*	-1%
O=C1NC(=O)N(c2ccccc2)C(=O)/C1=C/c1ccc2c(c1)Cc1ccccc1-2	.	-2%	.	4%	-2%
COc1ccccc1N1C(=O)NC(=O)/C(=C/c2ccc3c(c2)Cc2ccccc2-3)C1=O	-16%	-9%	79µM*	0%	-3%
Fc1ccc(CCNCc2ccccc2Cl)cc1	.	-2%	14%	1%	2%
C1CC2NCCC3NCCC(N1)N32 (configuration not stated)	i	-1%	-5%	-3%	5%
Cc1ccc(N2C(=O)NC(=O)/C(=C\C=C\c3ccco3)C2=O)cc1C	-6%	28µM*	?	-3%	5%
CC(=NCCC1=CCCCC1)c1c(O)[nH]c(=O)[nH]c1=O	5%	-11%	0%	-6%	2%
Cc1cccc(-n2c(O)c(C=NCCN3CCNCC3)c(=O)[nH]c2=S)c1	-6%	.	8%	2%	26%
COC(=O)/C(C)=C\CC12OC(C)(C)C3CC(C=C4C(=O)c5c(OC)c6c(c(CC=C(C)C)c5OC431)OC(C)(CCC=C(C)C)C=C6)C2=O (configuration not stated)	.	-1%	.	-10%	-1%
CNc1cc(Cl)c2nonc2c1[N+](=O)[O-]	1%	-5%	13µM*	-8%	-2%
Cc1ccc(C=C2C(Cl)=C(Cl)C(Cl)=C2Cl)cc1	-26%	10µM*	?	-25%	16µM*
N#CC1=C(N)Oc2c(c(=O)sc3ccccc23)C1c1ccncc1 (configuration not stated)	0%	i	2%	-1%	13%
CCOC(=O)CCCc1cc[c]([Sb](=[O])([OH])[OH])cc1	.	.	3.5µM*	.	.
COc1ccc2c(c1OC)CN1CCc3cc4c(cc3[C@H]1C2)OCO4	2%	-5%[25.9 µM]	0%	-13%[21.4 µM]	-4%
CCCCC/C=C\C/C=C\C/C=C\C/C=C\CCCC(=O)NCCc1ccc(O)c(O)c1	.	-2%	.	-23%	?
N#CC1=C(N)Oc2n[nH]c(-c3cccs3)c2C1c1ccco1 (configuration not stated)	-10%	32µM*	-5%	-13%	-1%
